Values joined by “and” are separate entries in the source; they are usually repeats but may differ in a detail not shown here. Identical values can stand only once. In all, about 16,000 compounds went through this assay and about 5,700 (36%) were called active. Roughly 24% stayed inconclusive and do not appear here. Calls follow the shape of the dose curve; as a rule, active = well fitted curve in the direction sought with a large enough effect; inconclusive = small, poorly fitted or top-dose-only effect, or effect the other way; inactive = no such curve, though single readings can be large or run the other way. This is one part of the list.
% is scaled to controls: 0 for no effect and ±100 for the full control effect.

Chain of Cytochrome P450 1A2 (Homo sapiens) (P05177 whole entry, looked up): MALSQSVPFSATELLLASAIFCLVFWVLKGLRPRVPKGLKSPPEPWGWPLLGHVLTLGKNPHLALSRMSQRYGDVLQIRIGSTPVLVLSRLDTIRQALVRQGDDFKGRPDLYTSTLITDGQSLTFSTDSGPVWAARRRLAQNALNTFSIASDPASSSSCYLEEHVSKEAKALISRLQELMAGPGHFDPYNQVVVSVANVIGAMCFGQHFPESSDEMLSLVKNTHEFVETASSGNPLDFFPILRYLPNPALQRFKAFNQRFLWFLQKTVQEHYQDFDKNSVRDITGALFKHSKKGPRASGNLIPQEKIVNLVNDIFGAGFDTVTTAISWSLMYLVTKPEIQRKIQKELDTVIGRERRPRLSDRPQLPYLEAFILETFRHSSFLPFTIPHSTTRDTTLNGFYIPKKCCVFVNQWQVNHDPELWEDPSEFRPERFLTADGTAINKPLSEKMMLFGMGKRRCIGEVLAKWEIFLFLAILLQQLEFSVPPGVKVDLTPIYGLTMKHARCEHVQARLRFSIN

This test concerns the target Cytochrome P450 1A2 (Homo sapiens) (UniProt P05177). In words: Cytochrome panel assay with activity outcomes. Conditions: recombinant CYP, pro-luciferin dealkylation, luminescence, p450-cyp1a2; series mostly up to 57.1 µM.
For `CO[C@H]1COC(=O)[C@@H](Cc2ccccc2)NC(=O)[C@@H](C)COC(=O)C/C=C\[C@@H]1C`, the activity, negative = inhibition was -3.6% [at 11.4 µM] (inactive). `Cn1cccc1C(=O)N1CCC2(CC1)CCN(c1ncccn1)CC2`: the AC50 entry is “inactive”.

For `Cc1ccc(OC[C@H](O)[C@H](C)NC(C)C)c2c1CCC2`, the concentration at half-maximal activity (AC50) was 1.58 µM (active) and 398 nM (active). On to `CCOC(=O)c1sc2nc3c(cc2c1N)COC(C(C)C)C3` (stereo unspecified), for which the AC50 entry is “inactive”.

For `Cc1ccc(C(=O)/C=C/c2c[nH]c3ccccc23)cc1`, the concentration at half-maximal activity (AC50) was 5.62 µM (active).

In the case of `CCN(CC)CCCNC(=O)C1CCC(=O)N(c2ccc(OC)cc2)C1c1ccc(F)cc1` (stereo unspecified), the AC50 entry is “inactive”. Regarding `O=C(O)CN1CCN(Cc2ccc(F)cc2Cl)C1=O`, the concentration at half-maximal activity (AC50) was 5.62 µM (active). In the case of `C[C@H](N[C@@H](C)COc1ccccc1)[C@H](O)c1ccc(O)cc1`, the AC50 is 5.01 µM (active). For the compound `CCNc1ccc(Br)cc(C(=O)/C=C/c2ccc3c(c2)OCO3)c1=O`, the AC50 was 22.4 µM (active). `CCCCn1cnc2c(cnn2-c2ccc(F)cc2)c1=O`: the AC50 is 3.16 µM (active).

As for `Fc1ccc(COc2ccc(Br)cc2CNCc2ccncc2)cc1`, the AC50 was 0.316 µM (active). `CCC(=O)Nc1ccc(C(=O)OCC(=O)c2ccc(C)c([N+](=O)[O-])c2)cc1`: the AC50 result was “inactive”. With `CCOC(=O)N/N=C(/C)c1ccc([N+](=O)[O-])o1`, the concentration at half-maximal activity (AC50) was 12.6 µM (active). Consider `CC(C)NC(=O)N1CCC2(CC1)CCN(C(=O)c1cccn1C)CC2`, for which the AC50 entry is “inactive”. Regarding `O=C(c1ccncc1)N1CCC[C@@]2(CCN(c3ncccn3)C2)C1`, the AC50 result is “inactive”.

On to `C/C(CCC(=O)OC[C@@H]1O[C@H](C#Cc2ccccc2)C=C[C@@H]1Oc1ccc(C)cc1)=N/OC[C@@H](C)[C@H](OCc1ccccc1)C(C)C`, for which the activity, negative = inhibition is -1.97% [at 11.4 µM] (inactive). For the compound `Cn1cccc1/C=N/NC(=O)c1sc2ccccc2c1Cl`, the half-maximal activity concentration (AC50) is 0.891 µM (active).

`Cc1nc2ncnn2c(C)c1CCC(=O)NCCC1=CCCCC1`: the AC50 entry is “inactive”. Consider `Cc1cccc(CNc2ncncc2-c2ccccc2Cl)c1`, for which the AC50 was 3.16 µM (active). `CC(N)=NCc1cccc(CN)c1`: the AC50 result is “inactive”. For the compound `COc1ccc(O)c(/C=N/NC(=O)CSc2nnc(C)n2-c2ccccc2)c1`, the AC50 entry was “inactive”. Turning to `Cc1ccc(S(=O)(=O)N[C@@H](CCc2ccccc2)CC(=O)C(C)(C)C)cc1`, the activity, negative = inhibition was 2.3% [at 11.4 µM] (inactive). With `O=[N+]([O-])c1ccc2c(c1)S(=O)c1ccccc1-2` (stereo unspecified), the AC50 was 0.2 µM (active). As to `CCOc1ccc(C(=O)Nc2ccccc2N2CCCC2)cc1`, the concentration at half-maximal activity (AC50) is 2.82 µM (active). For the compound `Cc1cccc(C(=O)Nc2nnc(-c3ccc(C(C)(C)C)cc3)s2)c1`, the AC50 entry was “inactive”. For `CO[C@H]1[C@@H](OC(N)=O)[C@H](O)[C@@H](Oc2ccc3c(O)c(NC(=O)c4ccc(O)c(CC=C(C)C)c4)c(=O)oc3c2C)OC1(C)C`, the AC50 result is “inactive”. With `Cc1c(NC(=S)/C=C2\N(C)c3ccccc3C2(C)C)c(=O)n(-c2ccccc2)n1C`, the AC50 result is “inactive”. As to `O=C(Nc1cccc(C(F)(F)F)c1)c1n[nH]c(Cn2cncn2)n1`, the AC50 is 0.126 µM (active).

On to `CCCS(=O)(=O)N1CCCC(C(=O)NCCCOCC)C1` (stereo unspecified), for which the AC50 entry was “inactive”. `O=C(O)c1ccccc1N/N=C\c1ccnc2ccccc12`: the concentration at half-maximal activity (AC50) was 11.2 µM (active). With `CC(=O)Nc1ccc(OC[C@@H](O)CNC(C)C)cc1`, the activity, negative = inhibition was 6.78% [at 25.6 µM] (inactive).

On to `COc1ccccc1-c1ccc2ncnc(NCc3cnc(C)cn3)c2c1`, for which the half-maximal activity concentration (AC50) was 6.31 µM (active).

For `CCCN1CCC(=NNC(=O)c2ccc(Br)o2)CC1`, the AC50 was 8.91 µM (active).

For `O=S(=O)(Nc1cccnc1Cl)c1ccc2c(c1)OCCO2`, the AC50 result is “inactive”. `O=C1NC(=O)[C@@](Cc2ccccc2)(c2cccnc2)N1`: the activity, negative = inhibition is -17.1% [at 2.29 µM] (inactive). In the case of `Cc1ccccc1-n1ncc2c(SCC(=O)N3c4ccccc4CC3C)ncnc21` (stereo unspecified), the AC50 entry was “inactive”. On to `Cc1cnc(CNc2ncncc2-c2ccccc2Cl)cn1`, for which the AC50 is 15.8 µM (active). Consider `N#C/C(=C\c1ccc(Oc2ccc(C(F)(F)F)cc2[N+](=O)[O-])cc1)c1nc2ccccc2[nH]1`, for which the AC50 result was “inactive”. As to `O=C1CCCCC(=O)c2ccccc2N1`, the AC50 entry was “inactive”. Regarding `CN(C)/C=N/c1ncc(C(=O)c2ccc3ccccc3c2)s1`, the concentration at half-maximal activity (AC50) was 2.51 µM (active). On the same count and under the same terms, in the case of `O=C(c1cn(-c2ccccc2)nc1-c1cccs1)N1CCOCC1` it was 15.8 µM (active). Regarding `O=C(O)[C@@H]1CS[C@@]2(CCCN(Cc3ccccc3)C2)N1`, the activity, negative = inhibition is -12% [at 2.29 µM] (inactive). Take `O=S(=O)(O)[C@@H](CO)c1ccccc1` (tested in a mixture with another compound): the activity, negative = inhibition was -1.9% [at 2.29 µM] (inactive). As for `CCOc1cc(CC(=O)N[C@@H](CC(C)C)c2ccccc2N2CCCCC2)ccc1C(=O)O`, the AC50 result is “inactive”. As to `CCN1CCN(C(c2ccccn2)c2c(NC(=O)c3ccccc3)sc(C)c2C)CC1` (stereo unspecified), the AC50 result is “inactive”. `O=C(c1csnn1)N1CCC2(CCCN(c3ccccc3)C2)CC1`: the AC50 entry is “inactive”. On to `N#CCSc1nc(N)c(C#N)c(C2CCCCC2)c1C#N`, for which the AC50 is 10 µM (active). `Oc1ccc2ccccc2c1/C=C\c1ccc2c(Br)cc(Br)c(O)c2n1`: the AC50 was 3.98 µM (active). `Cc1cc(N2CCOCC2)nc(SCc2ccc(Cl)cc2Cl)n1`: the concentration at half-maximal activity (AC50) was 2.51 µM (active). For the compound `CCc1noc(N)c1C(=O)Nc1ccc(F)c(Cl)c1`, the AC50 is 4.47 µM (active). Regarding `O=C(Cc1cccs1)N1CCC(c2nc3c(nnn3Cc3ccccc3Cl)c(=O)[nH]2)CC1`, the AC50 was 6.31 µM (active). Consider `CCc1ccc(N(C(=O)c2snc(C(N)=O)c2N)C(C(=O)NCCC(C)C)c2c[nH]c3ccccc23)cc1` (stereo unspecified), for which the AC50 result is “inactive”. As for `CC(=O)CC(=O)[C@@]1(O)CC[C@@H]2[C@@H]3C=C(C)C4=CC(=O)CC[C@@H]4[C@H]3CC[C@]21C`, the activity, negative = inhibition is -6.66% [at 25.6 µM] (inactive). Regarding `CCn1c(SCc2nc3ccccc3[nH]2)nnc1-c1ccc(OC)cc1`, the concentration at half-maximal activity (AC50) was 25.1 µM (active). Regarding `O=C(N/N=C\c1cn(-c2ccccc2)nc1-c1ccccc1)c1ccc(Br)o1`, the concentration at half-maximal activity (AC50) was 3.55 µM (active). Consider `O=c1cc(N2CCN(c3cccc(Cl)c3)CC2)[nH]c(=O)n1C1CCCCC1`, for which the AC50 result is “inactive”. For `COCCn1c(=O)c(-c2ccccc2)nc2cncnc21`, the half-maximal activity concentration (AC50) was 0.794 µM (active).

Turning to `Cc1ccc(S(=O)(=O)NCC2CCC(C(=O)O)CC2)cc1` (stereo unspecified), the AC50 entry is “inactive”. Regarding `c1ccc(C(c2ccccc2)N2CC[C@@]3(CCCNC3)C2)cc1`, the AC50 entry is “inactive”.

Turning to `COc1ccc(Oc2ncc3ncc(=O)n(Cc4cccs4)c3n2)cc1`, the AC50 was 10 µM (active). On the same count and under the same terms, the entry for `N[C@@H](CO)C(=O)NNCc1ccc(O)c(O)c1O` is “inactive”.

As usually defined, the AC50 is the concentration at which the activity in the assay is half-maximal.
